# High-throughput results from PubChem.
# Gal4-VP16 FLuc: inhibits Gal4-VP16 luciferase reporter, ROR gamma counter-screen. Potency, µM (series often up to 53.6 µM), inactives show at the top dose activity, negative = inhibition, hits mostly inhibitors. 310,000 tested, 3.5% active. Drosophila S2 Gal4-VP16 UAS-luciferase, luminescence, 20 h. AID 2546;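 note: Gal4-VP16 expression switched on by copper sulfate through the metallothionein promoter; potency is the fitted concentration of half-maximal effect; nearly all actives have a fitted effect of over 50% in size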
# rTrxR1 inhibitor: rat TrxR1 inhibition | O89049 | recombinant rTrxR1, NADPH fluorescence consumption, selenite substrate | Potency, µM (titrated, usually from 114 µM), for the others: top-dose activity change, negative = inhibition, usual class: inhibitors | 390,000 tested, 1% active | AID 588453; note: potency is the fitted concentration of half-maximal effect; nearly all actives have a fitted effect of over 65% in size
#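 Rat TrxR1 (90 nM in the dispensed reagent) was pre-reduced with 400 uM NADPH for 5 min at room temperature, then incubated with compound for 15 min. After 400 uM selenite was added, NADPH fluorescence (Ex 340/Em 450 nm) was followed for 8 min.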
# GALK inh: blocks human galactokinase activity | P51570 | Purified GALK, Kinase-Glo residual ATP luminescence | Potency, µM (top dose mostly 57.5 µM), inactives show at the top dose activity change, negative = inhibition, actives largely listed as inhibitors | 270,000 tested, 0.007% active | AID 1868; note: potency is the fitted concentration of half-maximal effect
#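 Human GALK (5 nM) with 35 uM ATP and 100 uM galactose in 20 mM HEPES pH 8.0, 5 mM MgCl2, 60 mM NaCl, 1 mM DTT, 0.01% BSA. After 1 h at room temperature, leftover ATP was read by Kinase-Glo Plus luminescence.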
# TrxR1 substrate: is turned over as a substrate by rat TrxR1; purified TrxR1 substrate turnover, NADPH consumption readout; Potency, µM (highest dose often 114 µM), for inactives: at the top dose activity change, negative = substrate turnover; 390,000 tested, 0.01% active; O89049; AID 588456; note: potency is the fitted concentration of half-maximal effect; nearly all actives have a fitted effect of over 50% in size
#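 Rat TrxR1, dispensed at 90 nM, was prereduced with 400 uM NADPH (final) for 5 min at ~22 deg C, then incubated with compound 15 min before 400 uM selenite. A first-read NADPH fluorescence drop versus no-compound background flagged substrates.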
# RORg inh: ROR gamma (mouse) transcription inhibition. 310,000 tested, 5.4% active. Potency, µM (highest dose often 53.6 µM), for the others: at the highest dose activity change, negative = inhibition, usual class: inhibitors. Drosophila S2 Gal4-RORgamma UAS-luciferase reporter, 20 h; note: potency is the fitted concentration of half-maximal effect; nearly all actives have a fitted effect of over 60% in size
# Target sequence (P51450 whole entry, looked up, the tested form may be a part): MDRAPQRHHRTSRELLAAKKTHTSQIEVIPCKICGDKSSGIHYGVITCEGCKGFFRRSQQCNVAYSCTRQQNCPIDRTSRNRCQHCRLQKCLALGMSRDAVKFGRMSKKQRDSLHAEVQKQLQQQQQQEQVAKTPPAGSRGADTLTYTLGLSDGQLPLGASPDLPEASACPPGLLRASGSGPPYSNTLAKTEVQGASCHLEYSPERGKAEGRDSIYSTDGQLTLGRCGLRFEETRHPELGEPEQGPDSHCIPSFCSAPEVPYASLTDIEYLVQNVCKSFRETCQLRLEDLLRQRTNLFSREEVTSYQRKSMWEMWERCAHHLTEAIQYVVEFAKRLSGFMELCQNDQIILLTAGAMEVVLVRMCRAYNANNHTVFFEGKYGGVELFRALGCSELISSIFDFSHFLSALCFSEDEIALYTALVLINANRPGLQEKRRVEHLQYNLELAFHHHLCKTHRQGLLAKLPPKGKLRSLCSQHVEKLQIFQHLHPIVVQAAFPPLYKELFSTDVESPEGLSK
#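 Luciferase reporter read in Schneider cells carrying Gal4-RORγ (mouse) and UAS-Photinus luciferase; cells given compound 1 h before 700 uM copper sulfate induction, then incubated 20 h at ambient temperature.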
# FBPA coupling cs: counter-screen for Giardia aldolase inhibitors: coupling enzyme system. activity change, negative = inhibition, % at 58.2 µM, hits read low. coupling enzyme system counterscreen, AmpLite Red fluorescence. 290,000 tested, 0.67% active; in the data active = activity change below about -30%
#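 Final compound at 57.5 uM, incubated 10 min at RT with coupling enzyme reagent (glyceraldehyde-3-phosphate), then 20 min with substrate and AmpLite Red detection. Fluorescence read at 525/598 nm; tests interference with the coupling assay, not aldolase inhibition.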
# * = called active by the depositor; ? = inconclusive; . = no result shown; [ ] = remark or other dose. Shown are actives, neighbours in structure and some others; about 5.9% of the full set was active somewhere. Unless noted, calls come from the whole dose curve; as a rule, active = well fitted curve in the direction sought with a large enough effect; inconclusive = small, poorly fitted or top-dose-only effect, or another doubt; inactive = no such curve, though single readings can be large; an effect the other way counts as inactive or inconclusive. % is set by controls: 0 for no effect and ±100 for the full control effect.
SMILES,Gal4-VP16 FLuc,rTrxR1 inhibitor,GALK inh,TrxR1 substrate,RORg inh,FBPA coupling cs
O=C(Cc1ccccc1)NNC(=S)NC(=O)c1cccs1,2%,?,0%,2%[57.1 µM],?,3
C=CCn1c(CNS(=O)(=O)c2ccc(Br)cc2)n[nH]c1=S,-17%,-9%,-3%,4%,-8%,.
O=C(CSc1nc(-c2ccccc2Cl)ns1)NCc1ccc2c(c1)OCO2,-2%,-2%,0%,-5%,-10%[10 µM],0
CCOC(=O)c1ccc(NC(=S)N(CCN(C)C)C(C)c2ccncc2)cc1 (stereo not drawn),1%,-1%,1%,-2%,0%,1
Cc1ccc(NC(=O)CCNC(=O)Nc2ccccc2)cc1S(=O)(=O)N(C)C,.,17%,.,-2%,.,.
CN1C(=O)c2ccc(N(C)C)cc2C1=O,22%,0%[57.1 µM],0%,2%[57.1 µM],6%,2
CC1CCN(Cc2c(C(=O)N/N=C/c3cc(Cl)ccc3O)nnn2-c2nonc2N)CC1,4.5µM*,14%,2%,2%,3.5µM*,1
O=C(N/N=C1\C(=O)c2cccc3cccc1c23)c1ccc(O)cc1,0.32µM*,17%[57.1 µM],-1%,-6%,0.071µM*,0
S=c1[nH]nc(-c2cc(-c3ccco3)[nH]n2)n1-c1ccccc1Cl,-6%,?,-6%,-11%,-32%,-4
CN(C)S(=O)(=O)c1ccc(SCC(=O)Nc2cccc(S(=O)(=O)N3CCCC3)c2)nc1,.,29%,.,2%,.,.
COc1ccc(/C=c2\s/c(=C/C(=O)c3ccc(C)cc3)[nH]c2=O)cc1OC,?,-10%[57.1 µM],0%,1%[57.1 µM],13µM*,-1
COc1ccc(/C(C)=N/N2C(C)CCCC2C)c(OC)c1 (stereo not drawn),?,-3%[57.1 µM],3%,6%[57.1 µM],13µM*,3
CCn1c(CSCc2ccc(Cl)cc2)n[nH]c1=S,7.1µM*,-9%,-1%,-6%,2.2µM*,0
CCCCc1c(O)nc(SCC(=O)Nc2ccc(C)cc2)n(-c2ccc(OC)cc2)c1=O,9%,8%,-4%,-2%,33%,.
COc1ccc(-c2cc(=O)c3cc(OC)ccc3o2)cc1,3%,12%[57.1 µM],4%,18%[57.1 µM],-14%,3
COc1cc(CNCc2ccccn2)ccc1OCc1cccc(Cl)c1,?,2%,-3%,9%,4µM*,-1
CCOC(=O)CNC(=O)c1sc(NC(=O)c2ccccc2F)nc1C,2.5µM*,13%,6%,-4%[57.1 µM],?,0
O=C(CSc1nnc(Cc2cccs2)n1Cc1ccco1)Nc1cccc(Cl)c1,11µM*,25µM*,0%,6%,?,-1
CCOC(=O)c1c(-c2ccc(-c3ccccc3)cc2)csc1NC(=O)CNCCN(C)C,1.6µM*,-9%,-2%,4%,0.63µM*,0
Cc1cc(C)n(-c2nc3ccccc3c(=O)n2OC2CCCCC2)n1,-25%,-2%[57.1 µM],5%,5%[57.1 µM],?,3
COc1ccc(C2=CC(=O)N(Nc3ccccc3)C2=O)cc1,11µM*,?,0%,-4%[57.1 µM],?,-1
Cc1csc(NC(=O)c2cnc3ccccc3n2)n1,?,13%,0%,0%,11µM*,-1
C/C(CC(=O)Nc1ccc(N(C)C)cc1)=N\NC(=O)Cc1csc(N)n1,12%,-30%,-5%,-3%,13%,-32*
Cc1ccc(-c2cc3c(N=O)c4ccccc4c-3n[nH]2)cc1,?,5%[57.1 µM],9%,2%[57.1 µM],10µM*,0
Cn1c(/C=N/Nc2nc3ccccc3[nH]2)nc2ccccc21,13µM*,19%,3%,-3%,4.5µM*,-1
SMILES,Gal4-VP16 FLuc,rTrxR1 inhibitor,GALK inh,TrxR1 substrate,RORg inh,FBPA coupling cs
Cc1cc(-c2n[nH]c(=S)n2-c2ccccc2C)cs1,6.3µM*,-20%,2%,-1%,2.8µM*,2
COc1cc(NC(=S)Nc2ccccn2)cc(OC)c1,5.6µM*,-7%,2%,-1%,2.5µM*,1
Cc1cc(O)c(C(C)C)cc1NC(=O)Nc1ccc([N+](=O)[O-])cc1,.,-7%,.,-9%,.,.
CC(=O)N(c1nnc(-c2cccc(C)c2)s1)C1CCCC1,-3%,2%,4%,-5%,15%[1.91 µM],-4
COCCCNC(=O)c1ccc2c(=O)n(Cc3ccc4c(c3)OCO4)c(=S)[nH]c2c1,?,-5%,0%,-3%,-28%,-1
COCCN1CCN(C(=O)c2ccc3nc(Cc4ccc(OC)c(OC)c4)oc3c2)CC1,7.1µM*,-14%,-3%,0%,?,.
Cc1cccc(C)c1Nc1nc2ccccc2o1,?,4%[57.1 µM],0%,4%[57.1 µM],16µM*,2
C[C@H](NC(=O)c1[nH]cnc1C(=O)Nc1cccc(Cl)c1)c1ccccc1,.,6%[57.1 µM],.,18%[57.1 µM],.,.
COc1ccc(C(CNC(=O)c2ccc(C)c(S(=O)(=O)Nc3ccccc3OC)c2)N2CCCC2)cc1 (stereo not drawn),10%,11%,-4%,-2%,-11%,2
O=C(CCNC(=O)c1ccc(Cl)cc1)NN1C(=O)NC2(CCCCC2)C1=O,.,0%,.,-7%,.,.
O=C(NCCCC1CCCC1)C1CCC(=O)N(Cc2ccccc2F)C1 (stereo not drawn),.,9%,.,-1%,.,.
COc1cc(CCC(=O)OCC(=O)NC(=O)c2ccc(Cl)cc2)cc(OC)c1OC,0%,3%[57.1 µM],10%,0%[57.1 µM],31%,-1
CCc1cc(=O)oc2c(C)c(OS(C)(=O)=O)ccc12,.,-12%,.,20%,.,.
CC(C)(C)c1ccccc1OCCCCCn1ccnc1,?,30%[57.1 µM],2%,-7%[57.1 µM],18µM*,-17
O=C1C(Cc2ccccc2)Nc2ncnc(N3CCCCC3)c2N1Cc1ccc(Cl)cc1 (stereo not drawn),.,3%[57.1 µM],.,1%,.,.
CSCCC(NC(=O)COc1ccccc1)C(=O)N(C)Cc1ccc(SC)cc1 (stereo not drawn),.,24%,.,-4%,.,.
CNc1ncc(Cc2ccccc2)s1,-18%,-5%,-1%,-4%,8.9µM*,-1
COc1ccc(-c2cn[nH]c2-c2ccc(OCc3ccc(F)cc3)cc2O)cc1OC,3.5µM*,22%,-1%,5%,1.6µM*,-11
CCNC(=S)Nc1scc(-c2ccccc2)c1C(=O)OCC,2.5µM*,?,0%,10%,1.4µM*,2
CC(C)NC(=S)NC(=O)c1ccc(-c2ccccc2)cc1,3.2µM*,?,0%,-7%,2.5µM*,0
COc1ccc(C)cc1N(C)C(=O)c1sc2nc3n(c(=O)c2c1C)CCCCC3,.,79µM*,.,-4%,.,.
